Data from the supplement of paper PMC4954754.
± gives the uncertainty stated by the source.

Test system: HEK293T-Rex ERSE-FLuc
Test: ERSE-FLuc reporter activation, triplicate confirmation, relative to 500 nM thapsigargin (% of thapsigargin); higher = stronger ATF6/ERSE reporter activation
Conditions: 6.8 µM; 18 h; screen: confirmation
Experimental: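 HEK293T-Rex cells stably expressing the ERSE-firefly luciferase (BiP promoter, ATF6-preferring) or XBP1-splicing Renilla luciferase (IRE1/XBP1s) reporter, 1536-well plates, compound at 6.8 µM for 18 hr at 37 °C; luminescence read […] and expressed as % activation = 100*(compound - median DMSO)/(median 500 nM thapsigargin - median DMSO). Primary screen was single-pass; confirmation screen in triplicate (mean ± SD).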

| Structure (SMILES) | ERSE-FLuc reporter activation |
| --- | --- |
| COc1ccc(-c2cnnc(N/N=C/c3ccc(O)c(O)c3)n2)cc1 | 35.9 ± 7.5 |
| CN(C)c1ccc(/C=C/C(=O)NC(=O)c2ccccc2OC(=O)c2ccccc2)cc1 | 26.9 ± 8.8 |
| O=C(N/N=C/c1cccc(O)c1O)c1ccccc1I | 25.6 ± 5.4 |
| COc1cccc(C(=O)/C=C/Nc2cc(C)ccc2O)c1 | 116 ± 7.9 |
| CCOc1ccc2nc(NC(=O)c3ccn(C)n3)sc2c1 | 30 ± 23 |
| OCCNc1nc(Nc2ccc(Cl)cc2)nc2ccccc12 | 67.9 ± 10 |
| COc1ccccc1OCC(=O)Nc1cc(C)ccc1O | 33.1 ± 6.4 |
| O=[N+]([O-])c1ccc(/C=C/c2ccc(O)cc2)cc1 | 28.8 ± 3.3 |
| CCCNc1ccnc(N2CCc3ccccc3C2)n1 | 25.7 ± 11 |
| Nc1ccc2nc(-c3ccc(Cl)cc3)[nH]c2c1 | 33.6 ± 2.4 |
| CC(=O)Oc1ccc2cc(NC(=O)c3ccc(C)cc3)c(=O)oc2c1 | 29.7 ± 6 |
| Cc1ccc(O)c(N/C=C/C(=O)c2cccs2)c1 | 62.1 ± 12 |
| O=c1/c(=C/c2ccc(O)c(O)c2)sc2nc3ccccc3n12 | 37.5 ± 3.7 |
| Cc1ccc(O)c(NC(=O)c2cc(-c3cccs3)on2)c1 | 106 ± 4 |
| Oc1ccc(-c2cn3ccccc3n2)cc1O | 40 ± 5.6 |
| Nc1nc(Nc2ccccc2)cc(-c2ccccc2)n1 | 33.8 ± 3.9 |
| Cc1ccc(C(=O)Nc2sc3c(c2C#N)CCC3)cc1 | 27.4 ± 2.7 |
| COc1cccc(Nc2nc(-c3ccc(OC)c(F)c3)cs2)c1 | 25.2 ± 4.3 |
| CCCCCCOc1ccc(/C(C)=N/NC2=NCCN2)cc1[N+](=O)[O-] | 31.3 ± 2.8 |
| CC(C)c1ccc(/C=N\NC(=O)c2ccccc2)cc1 | 27.4 ± 3.1 |
